Bioassay records as filed in PubChem.
CYP2C9 inhib – inhibitors of human CYP2C9; CYP2C9 Supersomes, luciferin-H conversion, luminescence; inhibition, % at 5 µM; actives 20% (n = 96,000);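 active = blocking of liver enzyme CYP2C9 beyond about 50% at 5 µM, limit read from the data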
CYP2C9 activ – CYP2C9 (human) activation. P11712. recombinant CYP2C9, luciferin-H conversion, luminescence; active compounds read high; factor 1 = untreated enzyme, 0 = blocked. activation factor at 5 µM. actives 1.4% (n = 96,000). AID 1024;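 active = activation factor of 2 or more for CYP2C9 at a 5 µM dose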
CYP2C19 act – cytochrome P450 2C19 (human) activation; P33261; recombinant CYP2C19, luciferin-H EGE luminescence; active compounds read high; 0 = fully inhibited enzyme, 1 = untreated enzyme; activation factor at 5 µM; 96,000 tested, under 10 active;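 active = activation factor of at least 2 at 5 µM in the primary screen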
Target sequence (P33261 whole entry, looked up): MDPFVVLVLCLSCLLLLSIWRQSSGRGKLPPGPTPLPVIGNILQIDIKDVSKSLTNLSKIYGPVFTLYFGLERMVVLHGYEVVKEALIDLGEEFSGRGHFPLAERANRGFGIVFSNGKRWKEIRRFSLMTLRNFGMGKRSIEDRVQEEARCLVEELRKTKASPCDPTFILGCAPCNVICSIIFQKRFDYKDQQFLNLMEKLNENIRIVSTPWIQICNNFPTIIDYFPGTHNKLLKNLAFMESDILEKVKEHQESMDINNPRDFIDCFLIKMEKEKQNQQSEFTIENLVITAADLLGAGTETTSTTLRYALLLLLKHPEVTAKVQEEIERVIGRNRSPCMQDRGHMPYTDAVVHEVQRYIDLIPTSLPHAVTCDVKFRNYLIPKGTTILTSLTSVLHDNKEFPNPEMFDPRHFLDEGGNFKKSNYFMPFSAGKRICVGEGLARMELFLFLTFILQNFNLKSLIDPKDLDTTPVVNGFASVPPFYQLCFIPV
E-sel TNF inh – blocks E-selectin expression induced by TNF alpha. actives 0.71% (n = 120,000). inhibition, % at 2 µM. HUVEC TNFa-induced E-selectin immunofluorescence, high content;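 active = inhibition above the batch mean plus 3 SD, and confirmed as a hit on visual image review, cut at about 43% in these data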
CYP2C19 inh – blocks human cytochrome P450 2C19; actives 21% (n = 96,000); inhibition, % at 5 µM; P33261; AID 778; CYP2C19 Supersomes, luciferin-H EGE luminescence, 30 min;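 active = CYP2C19 inhibition above a set limit at 5 µM in the primary screen, cut at about 50% in these data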
cytoskel mod – modifiers of cytoskeleton assembly; HUVEC TNFa F-actin phalloidin imaging, high content; inhibition, % at 2 µM; actives 0.18% (n = 91,000);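 active = inhibition above the batch mean plus 3 SD and confirmed as a hit by visual image inspection, cut at about 30% in these data, passing the limit was not always enough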
A number is an active result; 0 = inactive; - = no result given. Most compounds without a hit are left out; they make up all but 22% or so of the library.

SMILES | CYP2C9 inhib | CYP2C9 activ | CYP2C19 act | E-sel TNF inh | CYP2C19 inh | cytoskel mod
O=C(N/N=C/c1ccc(Sc2ccccn2)o1)c1cc2ccccc2cc1O | 88 | 0 | 0 | 0 | 98 | 0
CCOC(=O)Cc1csc(NC(=O)COc2ccc(C)cc2)n1 | - | - | - | 0 | - | -
CCOC(=O)C1=NNC(C(=O)c2ccc(OC)cc2)C1c1ccccc1 (stereo not drawn) | 52 | 0 | 0 | 0 | 0 | 0
CN(C)c1nc(-c2ccccc2)c2cnn(Cc3ccccc3)c2n1 | 0 | 0 | 0 | - | 66.8 | 0
Cc1ccc(CSc2nnc(Cn3c(=O)sc4ccccc43)n2C)cc1 | - | - | - | 0 | - | -
Cc1ccc(S(=O)(=O)Nc2cc(C(=O)Nc3cc(C)cc(C)c3)ccc2Cl)cc1 | 80 | 0 | 0 | 0 | 57 | 0
COc1ccc(-c2nc(SCC(=O)NCc3ccco3)c(-c3ccccc3)[nH]2)cc1OC | 65 | 0 | 0 | 0 | 78 | 0
COc1ccccc1-c1nnc2sc(COc3ccccc3)nn12 | 0 | 0 | 0 | 0 | 0 | -
CN1C(=O)C(O)(CC(=O)c2ccccn2)c2cc(Br)ccc21 (stereo not drawn) | 0 | 0 | 0 | 0 | 67.4 | 0
Cc1cc2c(n1-c1ccc(Br)cc1)CC(C)(C)CC2=O | 0 | 0 | 0 | 0 | 67 | 0
CCCOc1ccc(-c2csc(NC(=O)CN3C(=O)CCC3=O)n2)cc1 | - | - | - | 0 | - | -
O=C(OCc1ccc(Cl)c(Cl)c1)c1cnccn1 | 0 | 0 | 0 | 0 | 61 | 0
CCOc1ccc(NS(=O)(=O)c2ccc(NS(C)(=O)=O)cc2)cc1 | 64 | 0 | 0 | 0 | 0 | -
CCN1C(=O)CC(C(=O)Nc2ccc(F)cc2)SC1=Nc1cccc(OC)c1 (stereo not drawn) | 84 | 0 | 0 | - | 62 | 0
Cc1cc2n(n1)C(c1c[nH]c3ccccc13)Nc1ccccc1-2 (stereo not drawn) | 81 | 0 | 0 | - | 0 | 0
COc1ccc(N2C(=O)c3ccccc3NC2c2cccnc2)cc1 (stereo not drawn) | - | - | - | 0 | - | -
CC(C)NS(=O)(=O)c1ccc(OCC(=O)Nc2ccc3c(c2)OCO3)cc1 | - | - | - | 0 | - | -
O=C(N/C(=C/c1cccc([N+](=O)[O-])c1)C(=O)N1CCCCC1)c1cccs1 | - | - | - | 0 | - | -
CC(C)(NO)/C(=N\O)c1ccccc1 | 0 | 0 | 0 | 0 | 0 | 0
O=C(COC(=O)Cc1ccsc1)NC(c1ccccc1)c1ccccc1 | - | - | - | 0 | - | -
CCC1SC2=NC(C)=C(C(=O)OCC(C)C)C(/C=C/c3ccccc3OC)N2C1=O (stereo not drawn) | 78 | 0 | 0 | 0 | 0 | 0
CCOC(=O)c1cnc(-c2ccccc2)nc1Oc1cccc(Cl)c1 | 50.7 | 0 | 0 | 0 | 0 | 0
CNS(=O)(=O)c1cccc(C(=O)OCC(=O)NCc2ccccc2)c1 | 0 | 2.4 | 0 | 0 | 0 | 0
Cc1ccc(N(CC(=O)O)S(=O)(=O)c2cccc3nonc23)cc1 | 0 | 0 | 0 | - | 0 | 0
CCCCOC(=O)CCn1c(=S)oc2ccccc21 | 0 | 0 | 0 | 66.4 | 0 | 0
SMILES | CYP2C9 inhib | CYP2C9 activ | CYP2C19 act | E-sel TNF inh | CYP2C19 inh | cytoskel mod
O=C(Cn1nnc2ccccc21)c1cccc([N+](=O)[O-])c1 | - | - | - | 0 | - | -
COc1ccc(N2CCN(c3oc(-c4ccccc4OC)nc3C#N)CC2)cc1 | 0 | 0 | 0 | - | 0 | 0
Cc1ccccc1Sc1ncnc2onc(C)c12 | 0 | 0 | 0 | 0 | 96 | 0
CCN(CC)c1c([N+](=O)[O-])c(=O)oc2ccccc12 | - | - | - | 0 | - | -
COCCCNC(=O)CN(CCc1ccccc1)S(=O)(=O)c1ccc(OC)cc1 | - | - | - | 0 | - | -
Cc1ccc(OCc2nnc(SCc3nc4ccccc4[nH]3)n2Cc2ccco2)cc1 | 65 | 0 | 0 | - | 0 | 0
CCOC(=O)Cn1cnc([N+](=O)[O-])n1 | 0 | 0 | 0 | 0 | 0 | 0
COCCCn1c(SCc2nnc(-c3ccc(OC)c(OC)c3)o2)nnc1-c1ccncc1 | - | - | - | 0 | - | 0
Cc1nc(N2CCOCC2)[nH]c(=O)c1CCC(C)C | 0 | 0 | 0 | 0 | 0 | 0
CCOC(=O)C1=C(c2ccccc2)N=C2SCC(=O)N2C1c1ccc(OC)c(OC)c1 (stereo not drawn) | 0 | 0 | 0 | 0 | 0 | 0
Cc1cccc(OCC(=O)Nc2ccc(N3CCN(S(C)(=O)=O)CC3)cc2)c1C | 0 | 0 | 0 | 0 | 0 | 0
O=C(Cc1ccc(Nc2nc3ccc(Br)cc3[nH]2)cc1)NCCc1cccs1 | 94 | 0 | 0 | - | 67 | 0
CCCC(C)C(=O)NCc1ccc2c(c1)OCO2 (stereo not drawn) | 0 | 0 | 0 | 0 | 0 | 0
O=C(c1cccc(Cl)c1)N1CCN(Cc2c[nH]c3ccccc23)CC1 | - | - | - | 0 | - | -
COc1cc(NC(=O)C(C)Oc2ccccc2)cc(OC)c1 (stereo not drawn) | 79 | 0 | 0 | 0 | 86 | -
COC(=O)c1ccc(CSc2nnnn2-c2ccc(C)cc2C)o1 | 86 | 0 | 0 | 0 | 90 | 0
CCOC(=O)C1CCN(C(=O)/C=C/c2ccccc2OC)CC1 | 0 | 2.6 | 0 | 0 | 51 | -
CC12CS(=O)(=O)CC1SC(=S)N2c1ccccn1 (stereo not drawn) | 0 | 0 | 0 | - | 0 | 0
N#Cc1c(N)nc2c(c1-c1ccc3c(c1)OCO3)CCCCCC2 | 0 | 0 | 0 | 0 | 0 | -
COc1ccc(N(C(=O)CCl)C(C(=O)NCCc2ccccc2)c2cccs2)cc1 (stereo not drawn) | - | - | - | 0 | - | -
CCSc1nc(C2CC2)cc(-c2cccs2)c1C#N | 0 | 0 | 0 | 0 | 68 | 0
Cc1cccc(NS(=O)(=O)c2ccc3[nH]c(=O)cc(C(=O)OC(C)C(=O)Nc4ccc([N+](=O)[O-])cc4)c3c2)c1 (stereo not drawn) | - | - | - | 0 | - | -
CCOc1ccc(C2SCC(=O)N2c2c(C)n(C)n(-c3ccccc3)c2=O)cc1 (stereo not drawn) | 70.7 | 0 | 0 | - | 66.8 | 0
Cc1ccc(-c2cc(C(F)F)nc(NCc3cccnc3)n2)cc1 | - | - | - | 0 | - | 0
CN(C)S(=O)(=O)c1ccc2[nH]cc(/C=C/c3nc4ccccc4c(=O)n3-c3ccccc3)c2c1 | 69 | 0 | 0 | 0 | 70 | 0
SMILES | CYP2C9 inhib | CYP2C9 activ | CYP2C19 act | E-sel TNF inh | CYP2C19 inh | cytoskel mod
CCOC(=O)c1c(C)[nH]c(C)c1C(=O)COC(=O)c1ccc(Cl)c(S(N)(=O)=O)c1 | 0 | 0 | 0 | 0 | 92 | 0
CC1CCN(c2oc(-c3ccccc3Cl)nc2C#N)CC1 | 87 | 0 | 0 | - | 86 | -
COc1ccc(C(C#N)N2CCCCCC2)cc1OC (stereo not drawn) | 0 | 0 | 0 | 0 | 0 | 0
COc1cc2c(C(=O)N3CCN(Cc4ccc5c(c4)OCO5)CC3)cn(C)c(=O)c2cc1OC | 0 | 0 | 0 | 0 | 0 | 0
CCOC(=O)CC(=O)NC(CC(=O)OC)c1ccc(C(C)C)cc1 (stereo not drawn) | - | - | - | 0 | - | -
COc1ccc(N=C2C(=Nc3ccc(OC)cc3)N(c3ccc(OC)cc3)C(=S)N2c2ccccc2)cc1 | 78 | 0 | 0 | 0 | 0 | 0
